The source of these data is PubChem BioAssay (NCI).

SMILES strings stand for the structures. About 79,000 compounds went through this panel and 15% of them were active in at least one assay; those are over-represented in the sample as a whole. A number with no mark means an inactive call. Calls of active or inactive are those of the source. No stated cut-off is given here; in the data, active means growth inhibition above about 70%; inactive means the rest.

Test [1] is described as follows: NCI Yeast Anticancer Drug Screen. Data for the rad50 strain (AID 155).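 Further: 0% = growth of vehicle-only cultures of the same strain.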 The conditions noted are these: S. cerevisiae rad50 strain growth inhibition, stronger effect = higher value. The procedure, abridged:
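A DNA repair-deficient yeast mutant serves as the test organism; compound-induced growth inhibition is calculated against vehicle-treated cells.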

The nature of test [2]: NCI Yeast Anticancer Drug Screen. Data for the mec2-1 strain (AID 157). The following applies: S. cerevisiae mec2-1 strain, stronger effect = higher value. The gist of the method:
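Strain: mec2-1 (DNA repair/cell cycle alteration). Compound exposure, then growth measured; inhibition expressed relative to vehicle.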

Test [3] is described as follows: NCI Yeast Anticancer Drug Screen. Data for the sgs1 mgt1 strain (AID 161).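 Further: 0% = growth of cultures given vehicle only.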 The conditions noted are these: S. cerevisiae sgs1 mgt1 strain, stronger effect = higher value. The procedure, abridged:
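Mutant yeast exposed to compound; growth scored against vehicle-only wells.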

Test [4] can be described thus: NCI Yeast Anticancer Drug Screen. Data for the cln2 rad14 strain (AID 165).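 Further: 0% = growth equal to vehicle treated cultures.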 The following applies: S. cerevisiae cln2 rad14 strain, stronger effect = higher value. The gist of the method: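 Compounds are applied to the cln2 rad14 yeast strain, and growth is then compared with that of vehicle-treated cultures to give inhibition.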
Test [5] is described as follows: NCI Yeast Anticancer Drug Screen. Data for the bub3 strain (AID 167). The following applies: S. cerevisiae bub3 mutant strain, stronger effect = higher value. The gist of the method: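 Inhibition values come from growth of compound-treated mutant yeast normalised to vehicle-treated controls.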
Test [6] can be described thus: NCI Yeast Anticancer Drug Screen. Data for the mlh1 rad18 strain (AID 175). The following applies: S. cerevisiae mlh1 rad18 strain growth inhibition, stronger effect = higher value. The gist of the method: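 Read-out is yeast growth inhibition, calculated against vehicle-only controls. The compound was applied to a strain engineered with DNA damage repair alterations.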
[7] abbreviates: at 5.0 µM (retest, dose inferred, filed as 0.5).
The mark [8] stands for this setting: at 50.0 µM (retest, dose inferred, filed as 5.0).

As to `COC(=O)c1nc(=S)[nH]c(C(=O)OC)c1C(=O)c1ccc2ccccc2c1`, the growth inhibition is 26% in test [1] (setting [7]); 96% (active) in test [1] (setting [8]); 94.5% (active) in test [1] (at 50.0 µM); 9% in test [2] (setting [7]); 97% (active) in test [2] (setting [8]); 71.5% (active) in test [2] (at 50.0 µM). Further, the growth inhibition is 0% in test [3] (setting [7]); 97% (active) in test [3] (setting [8]); 93.3% (active) in test [3] (at 50.0 µM); 8% in test [4] (setting [7]); 96% (active) in test [4] (setting [8]); 25.8% in test [4] (at 50.0 µM). The growth inhibition in test [5] (setting [7]) was 13%; in test [5] (setting [8]), 98% (active); in test [5] (at 50.0 µM), 71.1% (active); in test [6] (setting [7]) it was 16%; in test [6] (setting [8]), 98% (active); in test [6] (at 50.0 µM), 94.5% (active).

Regarding `Cc1c(C2CC(=O)NC2=O)c2ccccc2n1C` (stereo not given), the growth inhibition was 3% in test [1] (setting [7]); 3% in test [1] (setting [8]); 6.55% in test [1] (at 50.0 µM); -1% in test [2] (setting [7]); 0% in test [2] (setting [8]); 6.25% in test [2] (at 50.0 µM). The growth inhibition in test [3] (setting [7]) is -1%; in test [3] (setting [8]), -1%; in test [3] (at 50.0 µM), -13.8%; in test [4] (setting [7]), -4%; in test [4] (setting [8]), -5%; in test [4] (at 50.0 µM) it was 69%. The growth inhibition in test [5] (setting [7]) is 4%; in test [5] (setting [8]), 3%; in test [5] (at 50.0 µM), -20.6%; in test [6] (setting [7]), 2%; in test [6] (setting [8]) it was 3%; in test [6] (at 50.0 µM), 7.8%.

With `CN=C(N)N/N=C(\C)c1ccc2c(c1)Cc1cc(/C(C)=N/NC(N)=NC)ccc1-2`, the growth inhibition is 63% in test [1] (setting [7]); 94% (active) in test [1] (setting [8]); 87% (active) in test [1] (at 50.0 µM); 53% in test [2] (setting [7]); 96% (active) in test [2] (setting [8]); 75.9% (active) in test [2] (at 50.0 µM). Also, the growth inhibition in test [3] (setting [7]) is 45%; in test [3] (setting [8]), 98% (active); in test [3] (at 50.0 µM) it was 83.2% (active); in test [4] (setting [7]), 50%; in test [4] (setting [8]), 95% (active); in test [4] (at 50.0 µM) it was 85.3% (active). The growth inhibition was 54% in test [5] (setting [7]); 96% (active) in test [5] (setting [8]); 86.1% (active) in test [5] (at 50.0 µM); 59% in test [6] (setting [7]); 96% (active) in test [6] (setting [8]); 86.4% (active) in test [6] (at 50.0 µM).

For `C/C(CCSCc1ccccc1)=N/NC(N)=S`, the growth inhibition in test [1] (setting [7]) was 6%; in test [1] (setting [8]) it was 44%; in test [1] (at 50.0 µM), 41.8%; in test [2] (setting [7]), 4%; in test [2] (setting [8]), 65%; in test [2] (at 50.0 µM), 55.9%. Also, the growth inhibition in test [3] (setting [7]) is 6%; in test [3] (setting [8]) it was 78% (active); in test [3] (at 50.0 µM), 63.9%; in test [4] (setting [7]) it was -5%; in test [4] (setting [8]), 45%; in test [4] (at 50.0 µM), 33.2%. The growth inhibition in test [5] (setting [7]) is -1%; in test [5] (setting [8]) it was 65%; in test [5] (at 50.0 µM) it was 54.1%; in test [6] (setting [7]) it was 7%; in test [6] (setting [8]), 76% (active); in test [6] (at 50.0 µM), 66.7%.

On to `O[C@H]1[C@H]2c3cc4c(cc3CN3CCC(=C[C@@H]1O)[C@H]23)OCO4`, for which the growth inhibition in test [1] (setting [7]) is 13%; in test [1] (setting [8]), 98% (active); in test [1] (at 50.0 µM), 91.5% (active); in test [2] (setting [7]) it was 19%; in test [2] (setting [8]) it was 99% (active); in test [2] (at 50.0 µM), 93.6% (active). In addition, the growth inhibition was 23% in test [3] (setting [7]); 98% (active) in test [3] (setting [8]); 93.2% (active) in test [3] (at 50.0 µM); 77% (active) in test [4] (setting [7]); 98% (active) in test [4] (setting [8]); 90.7% (active) in test [4] (at 50.0 µM). The growth inhibition is 0% in test [5] (setting [7]); 98% (active) in test [5] (setting [8]); 91.2% (active) in test [5] (at 50.0 µM); 26% in test [6] (setting [7]); 99% (active) in test [6] (setting [8]); 92.2% (active) in test [6] (at 50.0 µM).

Consider `COc1cc2c(cc1O)C1Cc3ccc(OC)c(O)c3C(C2)N1C` (stereo not given), for which the growth inhibition in test [1] (setting [7]) is 22%; in test [1] (setting [8]), 21%; in test [1] (at 50.0 µM), 66.3%; in test [2] (setting [7]) it was 22%; in test [2] (setting [8]), 10%; in test [2] (at 50.0 µM), -3.45%. Also, the growth inhibition was 16% in test [3] (setting [7]); 13% in test [3] (setting [8]); -4.65% in test [3] (at 50.0 µM); 22% in test [4] (setting [7]); 19% in test [4] (setting [8]); -5.45% in test [4] (at 50.0 µM). The growth inhibition in test [5] (setting [7]) is 16%; in test [5] (setting [8]) it was 24%; in test [5] (at 50.0 µM) it was -5.65%; in test [6] (setting [7]), 23%; in test [6] (setting [8]), 20%; in test [6] (at 50.0 µM), -68%.

In the case of `O=C1C(c2ccccc2)=S=C2C=CC=CN12`, the growth inhibition in test [1] (setting [7]) is 2%; in test [1] (setting [8]), 67%; in test [1] (at 50.0 µM), 85.2% (active); in test [2] (setting [7]), -1%; in test [2] (setting [8]), 41%; in test [2] (at 50.0 µM), 41.1%. Besides, the growth inhibition in test [3] (setting [7]) is 2%; in test [3] (setting [8]) it was 79% (active); in test [3] (at 50.0 µM), 16.8%; in test [4] (setting [7]), -1%; in test [4] (setting [8]), 17%; in test [4] (at 50.0 µM) it was -0.75%. In addition, the growth inhibition was -4% in test [5] (setting [7]); 72% (active) in test [5] (setting [8]); 41.5% in test [5] (at 50.0 µM); 19% in test [6] (setting [7]); 95% (active) in test [6] (setting [8]); 79.3% (active) in test [6] (at 50.0 µM).

With `CC(=O)OC1C(C)OC(OC(=O)C2CCC3C(C2)OC2(CC(OC(=O)/C=C/c4ccccc4)C(C)CO2)C32CO2)C(OC2OC(C)C(O)C(OC(C)=O)C2O)C1O` (stereo not given), the growth inhibition in test [1] (setting [7]) is 34%; in test [1] (setting [8]), 97% (active); in test [1] (at 50.0 µM), 87.9% (active); in test [2] (setting [7]), 36%; in test [2] (setting [8]), 99% (active); in test [2] (at 50.0 µM), 92% (active). Moreover, the growth inhibition was 30% in test [3] (setting [7]); 99% (active) in test [3] (setting [8]); 91.5% (active) in test [3] (at 50.0 µM); 45% in test [4] (setting [7]); 96% (active) in test [4] (setting [8]); 88.1% (active) in test [4] (at 50.0 µM). Also, the growth inhibition in test [5] (setting [7]) is 31%; in test [5] (setting [8]) it was 99% (active); in test [5] (at 50.0 µM) it was 90.2% (active); in test [6] (setting [7]) it was 31%; in test [6] (setting [8]) it was 97% (active); in test [6] (at 50.0 µM), 85.2% (active).

For the molecule `O=C(Nc1ccc(F)c([N+](=O)[O-])c1)NC(Cc1ccccc1)c1ccccc1` (stereo not given), the growth inhibition in test [1] (setting [7]) was -11%; in test [1] (setting [8]), 86% (active); in test [1] (at 50.0 µM), 91.6% (active); in test [2] (setting [7]) it was -2%; in test [2] (setting [8]), 93% (active); in test [2] (at 50.0 µM), 94.2% (active). Moreover, the growth inhibition in test [3] (setting [7]) was 12%; in test [3] (setting [8]), 92% (active); in test [3] (at 50.0 µM) it was 94.2% (active); in test [4] (setting [7]) it was 2%; in test [4] (setting [8]), 92% (active); in test [4] (at 50.0 µM) it was 88.9% (active). For the same molecule, the growth inhibition is -4% in test [5] (setting [7]); 92% (active) in test [5] (setting [8]); 81.8% (active) in test [5] (at 50.0 µM); 26% in test [6] (setting [7]); 91% (active) in test [6] (setting [8]); 93.1% (active) in test [6] (at 50.0 µM).

On to `CCCCCCCCCCCCCCSC(=NC)NC`, for which the growth inhibition in test [1] (setting [7]) was 99% (active); in test [1] (setting [8]), 99% (active); in test [1] (at 50.0 µM) it was 99.5% (active); in test [2] (setting [7]), 99% (active); in test [2] (setting [8]), 99% (active); in test [2] (at 50.0 µM), 99.8% (active). Besides, the growth inhibition was 100% (active) in test [3] (setting [7]); 99% (active) in test [3] (setting [8]); 99.5% (active) in test [3] (at 50.0 µM); 99% (active) in test [4] (setting [7]); 99% (active) in test [4] (setting [8]); 98.9% (active) in test [4] (at 50.0 µM). For the same molecule, the growth inhibition is 99% (active) in test [5] (setting [7]); 99% (active) in test [5] (setting [8]); 99.5% (active) in test [5] (at 50.0 µM); 98% (active) in test [6] (setting [7]); 99% (active) in test [6] (setting [8]); 99.4% (active) in test [6] (at 50.0 µM).
